Test results: the supplement of paper PMC3334620
In all, about 33,000 sequences were measured (“E-score (-0.5 to 0.5)”: median about -0.015, highest 2% from about 0.3 on). The list comes from a sample in which the highest values are over-represented; it also holds similar and randomly drawn sequences.

Molecular target: T1, Abf1 (UniProt P14164)
T1 sequence: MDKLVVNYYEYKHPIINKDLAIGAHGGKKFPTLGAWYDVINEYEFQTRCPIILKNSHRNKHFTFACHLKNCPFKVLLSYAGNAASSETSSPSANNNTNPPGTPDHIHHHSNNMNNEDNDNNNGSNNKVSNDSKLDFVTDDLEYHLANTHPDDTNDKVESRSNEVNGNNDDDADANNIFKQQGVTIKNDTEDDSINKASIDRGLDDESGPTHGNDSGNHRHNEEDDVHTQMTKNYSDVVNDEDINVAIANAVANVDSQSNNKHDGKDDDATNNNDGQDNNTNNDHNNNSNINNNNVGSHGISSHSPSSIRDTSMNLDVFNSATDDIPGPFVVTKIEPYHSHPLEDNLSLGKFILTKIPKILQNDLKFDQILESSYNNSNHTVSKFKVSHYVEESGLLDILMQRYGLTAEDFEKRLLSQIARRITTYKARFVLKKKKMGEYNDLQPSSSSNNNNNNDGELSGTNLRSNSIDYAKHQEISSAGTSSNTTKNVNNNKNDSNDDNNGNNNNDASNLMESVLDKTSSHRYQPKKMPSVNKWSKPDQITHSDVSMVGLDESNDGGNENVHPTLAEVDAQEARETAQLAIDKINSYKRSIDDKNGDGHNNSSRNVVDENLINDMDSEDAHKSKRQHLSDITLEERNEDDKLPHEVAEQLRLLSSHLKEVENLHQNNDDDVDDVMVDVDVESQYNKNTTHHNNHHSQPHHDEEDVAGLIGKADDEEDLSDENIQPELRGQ
Experiment: PBM E-score (8-mer binding enrichment) (E-score (-0.5 to 0.5)); higher = stronger / more preferred TF binding
Details: protein concentration: 200 nM; construct: GST-full length
Procedure: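 Universal 'all 10-mer' protein binding microarrays (Agilent AMADID 015681) probed with GST-tagged S. cerevisiae TFs (full-length or DBD) made by in vitro transcription/translation (PURExpress), about 100-200 nM. Bound TF was detected with fluorescent anti-GST. Each ungapped 8-mer (which stands for itself and its reverse complement) is scored by the PBM enrichment score (E-score), a modified Wilcoxon-Mann-Whitney statistic from -0.5 to +0.5, computed with the Universal PBM Analysis Suite. Scale: above 0.35 generally sequence-specific binding.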

| Sequence | PBM E-score |
| --- | --- |
| AGGTCACT | 0.304 |
| CTGACTCC | -0.131 |
| ACTGATCT | 0.0694 |
| TATCACAA | 0.25 |
| AGACGATC | 0.113 |
| TCCCGAAA | 0.0516 |
| GGTCACTA | 0.281 |
| AGCGTTTG | -0.116 |
| CAATGCGG | -0.281 |
| CCTGATAA | 0.1 |
| CAGACAAC | -0.0277 |
| CCGTGACA | 0.363 |
| TCGGCGAA | 0.00757 |
| TATTGACA | -0.0437 |
| GACACGGA | 0.167 |
| CCCCCAGA | -0.326 |
| TGTGCACA | 0.0303 |
| ATAATTAC | 0.261 |
| ACGTGTGA | 0.213 |
| ACACCGTA | 0.0493 |
| AGTGAGCG | 0.24 |
| CATGATCA | 0.33 |
| ATAAATAA | 0.246 |
| CGTCGTAA | 0.392 |
| AGACGTCA | 0.107 |

| Sequence | PBM E-score |
| --- | --- |
| ACGCGGGC | -0.0155 |
| TATCACCA | 0.364 |
| AATCACCA | 0.24 |
| CGATGGCG | -0.0766 |
| CAAATCGC | -0.0589 |
| ACGGTCGC | 0.134 |
| GATAGGTA | 0.0863 |
| CCAGACAG | -0.2 |
| CGTTTGGC | 0.0893 |
| AACCAGCC | -0.0913 |
| CACGAACG | 0.372 |
| CCTCACTC | 0.0309 |
| CAGCAAGG | -0.192 |
| ATGATGAG | 0.141 |
| TCGTCGAA | 0.355 |
| ACGTTGGA | 0.142 |
| CCATATCA | 0.163 |
| CGTATGAG | 0.189 |
| CATATCAC | 0.389 |
| ACATGATA | 0.315 |
| GGACGAGA | 0.145 |
| AAACCGTA | 0.221 |
| CGTATTTA | 0.335 |
| CGTTACAG | -0.0224 |
| AAACCGAC | -0.0139 |

| Sequence | PBM E-score |
| --- | --- |
| CTCACTCC | -0.0715 |
| GTCATTTA | 0.313 |
| GCCGTAAC | 0.211 |
| CACAACCC | -0.194 |
| ATGGGTTC | -0.0947 |
| AAGTTGTG | -0.0478 |
| ATCACGAC | 0.363 |
| CGATAATA | 0.326 |
| GACGGCTA | 0.0813 |
| ATTCTGTG | 0.00625 |
| AAAGTGAT | 0.397 |
| CATCGCGA | 0.2 |
| AACGACGC | 0.0599 |
| CTGATCTA | -0.106 |
| ATTGATAG | -0.0465 |
| AAATGGAG | 0.0525 |
| CATGGAGG | -0.286 |
| AATATCGA | 0.0788 |
| CAGTAATG | -0.0287 |
| AAGTCACA | 0.125 |
| GTTAGTGA | 0.17 |
| AGACATAA | -0.0415 |
| AGTGATTA | 0.351 |
| CGCATCAC | 0.263 |
| CCCTCGTA | 0.126 |

| Sequence | PBM E-score |
| --- | --- |
| ACCGTCAA | 0.143 |
| ACGATATC | 0.321 |
| CCTCGTGA | 0.363 |
| TACAGGCA | 0.119 |
| GCGCACGA | 0.0514 |
| AGATATCT | 0.158 |
| ACAACGCA | -0.00182 |
| TGATGACA | 0.376 |
| GAGAGTGC | -0.192 |
| GGGAACCA | -0.249 |
| AGCACTGG | -0.168 |
| AGTATGCA | 0.111 |
| GTCCTCAC | 0.0512 |
| CCGACAAA | -0.0368 |
| AGCGAGAA | -0.0126 |
| CTGTCACC | 0.174 |
| AATGAAGT | -0.0259 |
| TAATCGGA | 0.0729 |
| AAATACGG | 0.314 |
| CTGACACA | -0.208 |
| CCGTCTAA | 0.266 |
| CACGGGTC | -0.0483 |
| ACAATGAC | 0.107 |
| AGGTGACA | 0.362 |
| ATACGATC | 0.307 |

| Sequence | PBM E-score |
| --- | --- |
| AACGGACG | 0.065 |
| GCATCGCC | -0.0959 |
| CGTACGGA | 0.355 |
| AGCGTTTA | -0.153 |
| CATCGTGC | 0.314 |
| AATACGGG | 0.202 |
| ATGTCATA | 0.176 |
| ATACTTAG | -0.0263 |
| GGTGTACA | -0.178 |
| AGATTTCA | -0.0514 |
| AGATACGA | 0.223 |
| ACGTTTAA | 0.245 |
| GCGGAAAC | -0.206 |
| AATTTACG | 0.0813 |
| CGTTACCC | -0.152 |
| TACGACCA | 0.242 |
| GAACGCGC | 0.0459 |
| ATGTACGC | 0.027 |
| GTAATCAC | 0.141 |
| GGACGACA | 0.299 |
| ACAGTGTC | -0.155 |
| TCCGACCA | -0.143 |
| GCACCCTA | -0.149 |
| GCTCGAGA | -0.143 |
| CCTCTGAG | -0.215 |

| Sequence | PBM E-score |
| --- | --- |
| CTGTACGA | 0.383 |
| CAACCGAG | -0.0944 |
| GCTATCCA | 0.00713 |
| AATGACAG | 0.16 |
| AAATCGTC | 0.347 |
| ATCTACGA | 0.233 |
| TCTCTGCA | 0.0379 |
| CTCAATGA | 0.0427 |
| TCGCGGAA | 0.0001 |
| AGTGGTGA | 0.131 |
| TGTGACAA | 0.221 |
| ATTTATTG | 0.0665 |
| CATACGAG | 0.171 |
| ATATAAAT | 0.3 |
| CATGCTAA | 0.0181 |
| AGAGTGGC | -0.251 |
| AAATATGT | 0.334 |
| GATGATCA | 0.329 |
| CGCCGTCA | 0.199 |
| AACCGTCC | -0.0986 |
| CCTATTCC | -0.139 |
| ACGTGACA | 0.355 |
| ATGAGTCA | 0.0874 |
| CGTGATGA | 0.31 |
| GAATGTCA | 0.278 |

| Sequence | PBM E-score |
| --- | --- |
| ATGACGAC | 0.265 |
| GCGGGAGC | -0.288 |
| AAATCACT | 0.374 |
| ACGTAGAC | 0.0202 |
| CTACGGCA | 0.291 |
| CTTATCAA | 0.164 |
| GAACTCTC | -0.211 |
| CATGATGA | 0.365 |
| AGACATTA | -0.0164 |
| AGTCGAAT | -0.178 |
| ATTCTGTA | 0.14 |
| GTGATAAC | 0.371 |
| TGATAACA | 0.341 |
| ATCATCAC | 0.393 |
| AATGACCT | 0.223 |
| GAGGTCGC | 0.0116 |
| GGACGTGA | 0.0158 |
| GTTGACTA | -0.164 |
| CAGCGATG | -0.0769 |
| CTTGTTAA | -0.072 |
| AATGATCA | 0.347 |
| GTTGATAA | 0.199 |
| CCCGCTAG | -0.157 |
| TTATTAAA | 0.116 |
| GTTAGCGA | 0.32 |

| Sequence | PBM E-score |
| --- | --- |
| GTCACGAC | 0.261 |
| CGCTCTAA | 0.108 |
| CCGCGACC | -0.0179 |
| GCACAGCC | -0.204 |
| CGACAAAA | 0.241 |
| CCCGTACC | 0.182 |
| TCATTCGA | 0.129 |
| AGTGGCGA | 0.0606 |
| CAGTGATG | 0.255 |
| ATTCGTCA | 0.164 |
| CGCGCCTC | -0.14 |
| GAAATCAA | 0.0471 |
| CTGATCAA | -0.114 |
| AGTGTTCA | -0.11 |
| ACTCGTAT | 0.305 |
| CATCACAA | 0.0688 |
| CACCACGA | 0.202 |
| GGATATCA | 0.247 |
| ACCGTACA | 0.327 |
| GTATAATA | 0.299 |
| CAACGTAA | -0.0145 |
| CACGAAAA | 0.31 |
| ACAGGTCA | -0.0348 |
| CATCGTGA | 0.135 |
| AGTATCGC | 0.0404 |

| Sequence | PBM E-score |
| --- | --- |
| AGTGGATA | 0.0619 |
| AAACTCGC | -0.0402 |
| AGTCATCA | 0.135 |
| ATCATCGG | 0.116 |
| CGTACAAG | 0.357 |
| ATATAATA | 0.0977 |
| ATGACCCC | -0.103 |
| GGAGCCTA | -0.064 |
| ACGTGACC | 0.0122 |
| CCACGAAA | 0.216 |
| AATGCCAG | -0.155 |
| GTTGAGAA | 0.098 |
| ACGAACGC | 0.214 |
| GAATGGAC | 0.0322 |
| ATAATTAA | 0.274 |
| GACGATAC | 0.278 |
| ATAAACCA | 0.0453 |
| ACTATGGA | -0.013 |
| AACGCAAC | 0.0366 |
| CATGACAC | 0.218 |
